Reference: PubChem BioAssay AID651640 (Broad Institute, 2012)
Where “and” joins values, the source holds several entries; their conditions need not be identical. Identical values can stand only once. In all, about 350,000 compounds went through this assay and about 6,000 (1.7%) were called active. Another 5% or so got no clear call; they are omitted. Rule as the data show it: active = CPE inhibition above about 20% (passing the limit was not always enough); inconclusive = no clear call, values can overlap the other calls; tested in BHK-21 cells. Shown is part of a subset that was picked to be rich in actives. Some compounds were tested as several samples or in several runs, with calls that do not always agree.

assay: inhibitors of DENV2 cytopathic effect, primary screen, cell-based, plate reader, single concentration (AID 651640); conditions: DENV2-infected cells, cytopathic effect rescue, at 9.99 µM, stronger effect = higher value;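 also: 0% = median of neutral control wells and 100% = median of positive control wells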

| Structure (SMILES) | CPE inhibition |
| --- | --- |
| COc1cc2c(cc1OC)C(c1cccc([N+](=O)[O-])c1)=NCC2 | 3% (inactive) |
| C[C@@H]1CN([C@@H](C)CO)C(=O)c2cc(C3=CCCC3)cnc2O[C@H]1CN(C)Cc1ccccc1F | 3.87% (inactive) |
| CNC[C@@H]1Oc2cc(C#CC3CCCC3)ccc2S(=O)(=O)N([C@@H](C)CO)C[C@@H]1C | 3.46% (inactive) |
| C/C=C/c1ccc([C@H]2[C@@H](CO)N(C(=O)NCCC)[C@H]2CN(C)C(C)=O)cc1 | -22.2% (inactive) |
| C[C@@H]1CCCCO[C@H](CN(C)CC2CCCCC2)[C@H](C)CN([C@H](C)CO)C(=O)c2cc(NS(=O)(=O)c3ccc(F)cc3)ccc2O1 | -1.47% (inactive) |
| C[C@H](CO)N1C[C@H](C)[C@@H](CN(C)Cc2ccc(C(=O)O)cc2)OCCCC[C@H](C)Oc2ccc(NC(=O)c3ccccc3)cc2C1=O | -2.18% (inactive) |
| Nc1ncnc2c1ncn2[C@@H]1O[C@H](C(=O)N[C@@H](CCc2ccccc2)C(=O)N2CCCN(Cc3cccs3)CC2)[C@@H](O)[C@H]1O | -8.03% (inactive) |
| COc1ccccc1CN1[C@@H]2CNC[C@H]1C2c1ccc(-c2cccc(C#N)c2)cc1 (some centres not stated) | 9% (inactive) and 53.2% (active) |
| C[C@H]1CN([C@@H](C)CO)C(=O)c2ccccc2-c2ccccc2CO[C@H]1CN(C)S(=O)(=O)c1cccc(C#N)c1 | 99.5% (active) |
| O=C(CCNC(=O)c1ccc(Br)cc1)NCC(c1ccco1)N1CCCCC1 (configuration not stated) | 81.5% (active) |
| O=S(=O)(NCC[C@H]1CC[C@@H](NS(=O)(=O)c2ccccc2Cl)[C@@H](CO)O1)c1ccc(Cl)cc1 | -9.23% (inactive) |
| O=C([C@H]1[C@H](CO)[C@H]2Cn3c(ccc(C4=CCCC4)c3=O)[C@@H]1N2C(=O)c1ccncc1)N1CCCCC1 | -10.6% (inactive) |
| COCC(=O)N1CC(=O)N2[C@H](C1)[C@@H](c1ccc(C#Cc3cccc(OC)c3)cc1)[C@@H]2CO | -1.66% (inactive) |
| Cn1cnc(S(=O)(=O)N2C[C@@H]3N[C@H](C2)C3c2ccc(/C=C/c3ccccc3)cc2)c1 (some centres not stated) | 1.24% (inactive) and -2.99% (inactive) |
| COc1cccc(-c2ccc(C3[C@H]4CNC[C@@H]3N4C(=O)Nc3ccc(F)cc3)cc2)c1 (some centres not stated) | -1.4% (inactive) and 18.6% (inactive) |
| CC(C)c1nc(CNC(=O)CC2C(=O)NCCN2Cc2cccc(F)c2F)cs1 (configuration not stated) | -4.34% (inactive) |
| COc1ccc(S(=O)(=O)N(C)C[C@H]2OCCCC[C@@H](C)Oc3ccc(NC(=O)c4ccncc4)cc3C(=O)N([C@H](C)CO)C[C@@H]2C)cc1 | -4.42% (inactive) |
